JMJD2E inh: qHTS Assay for Inhibitors of Human Jumonji Domain Containing 2E (JMJD2E); Lysine-specific demethylase 4E (Homo sapiens), B2RXH2; JMJD2E catalytic domain, FDH-coupled NADH fluorescence (FDH is formaldehyde dehydrogenase); Potency, µM (titrated, usually from 57.1 µM), for inactives: top-dose activity change, negative = inhibition, actives largely listed as inhibitors; actives 1.6% (n = 230,000); AID 2147, 2009;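 also: potency is read from the fitted curve at half-maximal effect; 0% = wells with enzyme and -100% = buffer wells without enzyme; nearly all actives have a fitted effect of over 50% in size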
Target sequence (B2RXH2 1-337 limits assumed): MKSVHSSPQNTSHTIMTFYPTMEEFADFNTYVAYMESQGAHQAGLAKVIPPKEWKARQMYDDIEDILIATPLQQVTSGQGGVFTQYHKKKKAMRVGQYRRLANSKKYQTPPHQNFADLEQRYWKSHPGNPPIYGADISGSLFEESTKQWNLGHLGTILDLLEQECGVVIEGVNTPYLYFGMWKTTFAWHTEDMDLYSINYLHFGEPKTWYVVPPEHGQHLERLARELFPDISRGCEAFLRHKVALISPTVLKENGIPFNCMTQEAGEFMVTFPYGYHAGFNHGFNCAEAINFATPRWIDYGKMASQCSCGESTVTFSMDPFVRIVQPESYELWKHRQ
ALDH1A1 block: qHTS Assay for Inhibitors of Aldehyde Dehydrogenase 1 (ALDH1A1) | Potency, µM (top dose mostly 75.3 µM), inactives show at the top dose activity, negative = inhibition, hits mostly inhibitors | actives 7.3% (n = 220,000) | AID 1030, 2008 | Purified ALDH1A1, NADH fluorescence, propionaldehyde substrate | Aldehyde dehydrogenase 1A1 (Homo sapiens), P00352;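 also: potency is read from the fitted curve at half-maximal effect; plate controls were no enzyme wells and a reference inhibitor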
PNC assembly inh: High Content Assay for Compounds that inhibit the Assembly of the Perinucleolar Compartment; PC3M PTB-GFP, PNC prevalence imaging, 16 h; stronger effect = lower value; activity change (PNC), negative = inhibition, % at 10 µM; actives 3.1% (n = 140,000); AID 2417, 2010;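 active = readout at or below -70, meaning at least 70% loss of cells showing the perinucleolar compartment, a nuclear body marking cancer cells; inconclusive = readout between -30 and a set limit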;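 also: plate controls were DMSO wells for no effect and camptothecin positive control wells for full effect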
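PC3M cells stably expressing PTB-GFP, 750–1000 cells/well, treated 16 h at 37 °C with compound (23 nl of library stock), in duplicate. After paraformaldehyde fixation and Hoechst stain, imaged at 20x; PNC prevalence scored by image analysis.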
HPGD inh: qHTS Assay for Inhibitors of HPGD (15-Hydroxyprostaglandin Dehydrogenase). purified HPGD, NADH fluorescence kinetic, PGE2 substrate. 15-hydroxyprostaglandin dehydrogenase [NAD(+)] (Homo sapiens), P15428. AID 894, 2007. actives 4.3% (n = 150,000). Potency, µM, without a hit: at the highest dose activity change, negative = inhibition, actives largely listed as inhibitors; also: potency is read from the fitted curve at half-maximal effect
Target sequence (P15428 whole entry, looked up): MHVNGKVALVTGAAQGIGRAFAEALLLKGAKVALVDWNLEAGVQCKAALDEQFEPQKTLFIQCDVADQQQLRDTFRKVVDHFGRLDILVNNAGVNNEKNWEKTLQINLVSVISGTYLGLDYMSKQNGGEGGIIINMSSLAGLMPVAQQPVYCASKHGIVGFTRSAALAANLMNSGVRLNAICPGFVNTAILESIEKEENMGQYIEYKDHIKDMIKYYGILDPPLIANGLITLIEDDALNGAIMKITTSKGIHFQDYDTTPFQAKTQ
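20 nM HPGD preincubated 15 min at room temperature with compound in 50 mM Tris-HCl pH 8, 0.01% Tween 20. Started with 1 mM NAD+ and 30 uM prostaglandin E2; NADH fluorescence (360/450 nm) read 5 times over 30-s intervals, last minus first.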
* = called active by the depositor; ? = inconclusive; / = no result given; [ ] = dose if it differs, or a comment. Rows were chosen to be rich in hits. Some 11% of all compounds tested hit in one or more screens of this group. Unless noted, calls follow the shape of the dose curve; as a rule, active = well fitted inhibition curve with a large enough effect (not every such curve was filed as active); inconclusive = small, poorly fitted or top-dose-only effect, or another doubt; inactive = no such curve, though single readings can be large or run the other way. Unless noted, % is scaled to controls: 0 for no effect and ±100 for the full control effect.

SMILES	JMJD2E inh	ALDH1A1 block	PNC assembly inh	HPGD inh
CCN(CC)CCCNC(=O)CSc1nc(C)cc(C)n1	5.2%	2.9%	/	/
O=C(c1ccco1)N1CCC2(CC1)CN(c1ccccc1)C2	/	14.1µM*	/	-7.9%
O=C(NC(Nc1nc2ccc([N+](=O)[O-])cc2s1)(C(F)(F)F)C(F)(F)F)c1ccccc1Cl	-8.5%	?	-119.3*	-2.0%
CC(C)COC(=O)NCCCOC(=O)Nc1ccccc1	-0.2%	22.4µM*	4.5	-11.0%
CCOC(=O)C(O)(CC(=O)c1ccc(OC)cc1)C(F)(F)F (stereo unspecified)	5.6%	?	-81.0*	-3.7%
NC(=O)NCCS[C@H]1CCCC[C@@H]1O	/	6.3%[13.5 µM]	/	-0.7%
CNC1C(OC2C(O[C@@H]3C(O)C(O)[C@@H](N=C(N)N)C(O)C3N=C(N)N)OC(C)[C@@]2(O)CO)OC(CO)C(O)C1O (stereo partly specified)	-5.4%	0.8%	/	-10.2%
Nc1nc(N)[n+]([O-])c(N)c1NCO	/	9.2%[13.5 µM]	/	-9.0%
COc1cccc(N=Nc2c(=O)[nH]n3c(=O)cc(C)[nH]c23)c1	-4.0%	-11.2%	-7.5	14.1µM*
CCOC(=O)CC1Sc2ccccc2NC1=O (stereo unspecified)	-0.2%	1.1%	15.0	-12.5%
NC(=S)N/N=C1/CCSc2ccc3ccccc3c21	-5.9%	?	/	/
Cc1c(C(=O)OC2CCCC2C)[nH]c2c1C(=O)CCC2 (stereo unspecified)	4.0%	8.91µM*	21.6	-15.3%
COc1ccc(Oc2ccc(-c3ccn[nH]3)cc2)cc1	-7.3%	/	/	/
CC(C)(C)NC(=O)Cn1c(=O)n(CC(=O)NC(C)(C)C)c2ccccc21	-32.9%	2.7%	/	/
Cc1cccc(NC(=S)NCc2cccs2)c1	-1.3%	-1.7%	/	/
CC(C)(C)c1ccc(OCC(=O)N/N=C/c2ccsc2)cc1	-0.1%	7.5%	?	/
CN(C)CCNc1nc2c(c(=O)[nH]c(=O)n2C)n1CC(O)COc1ccc(Cl)cc1 (stereo unspecified)	-4.0%	-1.4%	-26.8	-8.3%
O=S(=O)(c1c(F)cccc1F)N1CCN(C(=S)NCc2ccc3c(c2)OCO3)CC1	2.9%	3.98µM*	/	/
COc1ccc(-c2nc3cnc(N4CCOCC4)nc3n(C)c2=O)cc1	/	21.8%	/	/
Cc1c(C(=O)N2CCCC2)nnn1-c1nonc1N	0.8%	25.1µM*	6.1	-29.8%
C=CCn1c(SCC(=O)c2ccc(OC)cc2)nnc1-c1cc2cccc(OC)c2o1	-12.3%	-10.1%	-123.0*	1.8%
NCC1O[C@@H](OC2C(N)C[C@H](N)[C@@H](O[C@H]3OC(CO)C(O)C(N)C3O)C2O)C(O)C(O)C1O (stereo partly specified)	-2.6%	6.8%	/	-7.5%
CCN(CC(O)Cn1c2ccccc2c2ccccc21)S(=O)(=O)c1ccc(C)cc1 (stereo unspecified)	-6.7%	-4.3%	?	-20.4%
O=C1CC(c2ccc3c(c2)OCO3)c2cc(O)ccc2O1 (stereo unspecified)	/	?	/	39.8µM*
Cc1ccc(C(=O)N2CCN(c3ccc([N+](=O)[O-])c(NCc4cccnc4)c3)CC2)cc1	-5.1%	12.6µM*	-22.5	-9.3%
SMILES	JMJD2E inh	ALDH1A1 block	PNC assembly inh	HPGD inh
O=C(/C=C/c1cccc(Br)c1)NCc1ccncc1	7.1%	-7.2%	/	/
N#CC(c1ccc(Cl)cc1)c1ccc(Cl)nn1 (stereo unspecified)	-0.8%	6.31µM*	40.0	-17.7%
Cc1noc(NS(=O)(=O)c2ccc(NC(=O)COc3ccc(Cl)cc3Cl)cc2)c1C	4.0%	10.2%	22.9	15.8µM*
CCOC(=O)c1nn(-c2ccc(F)cc2)c(-c2ccccc2)c1C(=O)c1ccccc1	5.9%	11.2µM*	40.6	-23.0%
COc1ccc(CC(=O)NNC(=O)c2cccs2)cc1	8.3%	1.6%	14.5	-5.6%
COc1ccc(C)cc1S(=O)(=O)Nc1ccc(F)c(Cl)c1	-2.8%	-5.3%	?	28.2µM*
COC(=O)Cc1ccc(NC(=S)N2CCN(c3ccc(F)cc3)CC2)cc1	-5.0%	-9.8%	-95.7*	-3.2%
COc1cc(C2Nn3c(nnc3-c3ccccc3OC)S2)ccc1O (stereo unspecified)	-20.2%	23.8µM*	-15.4	?
Cc1sc(NC(=O)C2CCCO2)c(C(N)=O)c1C (stereo unspecified)	?	11.2µM*	34.2	28.2µM*
CC(C)(C)NC(=O)CSc1nnc(-c2ccccn2)n1Cc1ccccc1	0.0%	/	/	/
O=C(c1ccc2c3c(cccc13)CC2)N1CCOCC1	?	14.1µM*	-21.2	11.2µM*
COc1cccc([C@@H]2Oc3ccc(OC)cc3C(=O)[C@H]2OC(=O)Nc2ccc(OC(F)F)cc2)c1	-23.7%	0.8%	/	-8.1%
CCCn1c(/N=C/c2ccc3c(c2)OCO3)nc2ccccc21	?	14.1µM*	24.7	-24.1%
C[C@H]1Cc2c(COc3ccccc3)nc3c(c2CO1)CN(C(=O)c1cccnc1)CC3	8.9%[11.4 µM]	-6.0%[13.5 µM]	/	-3.1%
CCN(CC)C(=O)c1cccc(C)c1	3.8%	3.7%	/	25.1µM*
COC(=O)C(CCCCNC(=O)OCc1ccccc1)NC(=O)CN (stereo unspecified)	2.3%	28.2µM*	29.2	-3.1%
NC(=O)C1=C[C@@H](c2ccc(C(F)(F)F)cc2)C[C@@H](OCCCCO)O1	?	-7.2%	/	/
NNC(=O)/C(=C\c1ccc(Br)cc1)NC(=O)c1cccs1	-1.0%	7.7%	/	/
Cc1cc(C)c(C(N)=O)c(Nc2cccc(Cl)c2)n1	1.3%	0.0%	-100.0*	-19.8%
COc1ccc(N2CCN(C(=O)CSc3nnc4n3C(C)(C)Cc3ccccc3-4)CC2)cc1	2.6%	22.4µM*	-80.4*	-13.8%
COc1ccc(N2CCc3c(C)nc4c(OC)cccc4c32)cc1	?	28.2µM*	/	/
O=C(Nc1nncs1)c1ccc(S(=O)(=O)c2ccccc2)cc1	4.4%	2.0%	-116.6*	-12.2%
Cn1ncc([N+](=O)[O-])c1C(=O)Nc1nccs1	?	0.4%	-105.5*	?
Cn1c(=O)c(-c2cc(F)cc(F)c2)nc2cnc(Oc3cccc(Cl)c3)nc21	/	?	/	-29.8%
NC(=O)NOCc1ccccc1F	13.8%	?	/	/
COc1cccc(C2Nc3c(F)cc(Br)cc3C3C=CCC32)c1OC (stereo unspecified)	0.8%	5.7%	21.0	-11.5%
CC(C)(C)c1ccc(OCC(=O)O)c(Cl)c1	/	-13.0%[13.5 µM]	/	-6.0%
CCCc1nn(C)c2c(=O)[nH]c(-c3cc(S(=O)(=O)Nc4ccc(NC(C)=O)cc4)ccc3OCC)nc12	5.0%	/	/	/

Bioassay records deposited in PubChem BioAssay by National Center for Advancing Translational Sciences (NCATS).
